# Tests used:
# Test in all cases: DAPPL (digital affinity profiling via proximity ligation, sequencing); 10 mM Tris-HCl pH 7.5, 50 mM NaCl, 1 mM DTT, 4% glycerol, room temperature, 30 min; GST-TFs on glutathione beads, 16-mer random dsDNA library, 0.1% formaldehyde crosslink after washing; high values mean tight binding
# FLI1 = target: T1, FLI1 (Homo sapiens, UniProt Q01543 1-452); conditions: protein: recombinant; tags: N-terminal GST; dsDNA, one strand shown
# T1 sequence: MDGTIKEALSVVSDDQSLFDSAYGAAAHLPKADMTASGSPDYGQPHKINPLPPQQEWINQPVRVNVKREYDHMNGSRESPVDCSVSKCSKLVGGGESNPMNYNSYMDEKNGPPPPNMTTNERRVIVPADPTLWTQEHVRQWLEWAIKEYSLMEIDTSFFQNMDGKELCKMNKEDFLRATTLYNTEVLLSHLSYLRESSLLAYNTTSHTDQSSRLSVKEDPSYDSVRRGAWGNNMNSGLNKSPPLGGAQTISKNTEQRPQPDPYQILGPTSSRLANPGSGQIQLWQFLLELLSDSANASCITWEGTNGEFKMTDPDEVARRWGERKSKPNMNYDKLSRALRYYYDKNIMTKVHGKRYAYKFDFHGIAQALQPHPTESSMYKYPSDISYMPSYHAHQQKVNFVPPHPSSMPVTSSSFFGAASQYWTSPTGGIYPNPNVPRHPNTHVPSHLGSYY
# Method in brief: (§1)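 Binding signal is defined as a hexamer's read frequency for one factor over its frequency for the tag-only sample. To obtain reads, GST-fused human transcription factors were expressed in yeast, captured on glutathione beads, barcoded with DNA and pooled with that sample. Pools met 200 nmole of a 16-mer random double-stranded DNA library in Tris/NaCl/DTT/glycerol buffer for 30 min at room temperature before washing, 0.1% formaldehyde crosslinking, proximity ligation (BsaI/T4 ligase, 1 h, 37 °C), PCR and Illumina NextSeq500 sequencing.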
# ELK1 = target: T2, ELK1 (Homo sapiens, UniProt P19419 1-428); conditions: protein: recombinant; tags: N-terminal GST; dsDNA, one strand shown
# T2 sequence: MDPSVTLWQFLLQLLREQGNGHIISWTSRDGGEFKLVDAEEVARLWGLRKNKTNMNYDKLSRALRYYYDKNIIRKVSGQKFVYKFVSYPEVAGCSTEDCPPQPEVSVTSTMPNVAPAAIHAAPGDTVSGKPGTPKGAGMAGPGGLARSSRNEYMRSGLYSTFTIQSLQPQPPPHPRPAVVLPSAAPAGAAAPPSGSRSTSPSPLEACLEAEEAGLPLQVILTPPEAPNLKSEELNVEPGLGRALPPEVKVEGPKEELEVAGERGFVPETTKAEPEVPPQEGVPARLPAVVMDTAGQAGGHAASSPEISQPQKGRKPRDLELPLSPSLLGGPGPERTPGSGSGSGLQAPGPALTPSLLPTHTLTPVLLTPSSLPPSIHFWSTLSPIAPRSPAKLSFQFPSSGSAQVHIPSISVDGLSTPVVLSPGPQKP
# Method in brief: as §1
# GABPA = target: T3, GABPA (Homo sapiens, UniProt Q06546 1-454); conditions: protein: recombinant; tags: N-terminal GST; dsDNA, one strand shown
# T3 sequence: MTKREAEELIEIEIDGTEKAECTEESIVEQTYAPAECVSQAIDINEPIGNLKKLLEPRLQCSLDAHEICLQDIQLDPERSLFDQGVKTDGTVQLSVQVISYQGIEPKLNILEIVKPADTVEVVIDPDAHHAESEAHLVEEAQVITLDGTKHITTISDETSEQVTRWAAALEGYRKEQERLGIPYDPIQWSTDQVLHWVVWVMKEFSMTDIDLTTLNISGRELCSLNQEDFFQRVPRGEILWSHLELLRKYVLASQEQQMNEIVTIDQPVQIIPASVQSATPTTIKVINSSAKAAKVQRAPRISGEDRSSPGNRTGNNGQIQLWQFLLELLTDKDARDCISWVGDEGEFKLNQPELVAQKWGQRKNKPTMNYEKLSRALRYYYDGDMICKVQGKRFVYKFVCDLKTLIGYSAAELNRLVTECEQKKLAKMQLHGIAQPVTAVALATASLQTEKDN
# Method in brief: as §1
# ERG = target: T4, ERG (Homo sapiens, UniProt P11308 1-479); conditions: protein: recombinant; tags: N-terminal GST; dsDNA, one strand shown
# T4 sequence: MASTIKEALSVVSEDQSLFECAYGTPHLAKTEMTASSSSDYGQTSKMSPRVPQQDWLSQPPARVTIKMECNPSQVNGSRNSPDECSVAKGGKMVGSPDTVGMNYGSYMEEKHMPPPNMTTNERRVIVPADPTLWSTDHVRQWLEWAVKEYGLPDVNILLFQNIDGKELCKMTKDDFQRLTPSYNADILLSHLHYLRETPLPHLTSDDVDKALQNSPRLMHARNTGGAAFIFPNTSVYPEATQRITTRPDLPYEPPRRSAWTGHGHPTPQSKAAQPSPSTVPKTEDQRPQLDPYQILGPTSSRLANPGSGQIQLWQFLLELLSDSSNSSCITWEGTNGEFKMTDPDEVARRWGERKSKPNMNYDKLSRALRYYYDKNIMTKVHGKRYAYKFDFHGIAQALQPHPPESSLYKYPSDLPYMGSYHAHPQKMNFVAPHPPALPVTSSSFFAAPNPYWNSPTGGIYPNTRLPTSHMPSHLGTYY
# Method in brief: as §1
# ELF1 = ELF1 (Homo sapiens, UniProt P32519 1-619); conditions: protein: recombinant; tags: N-terminal GST; dsDNA, one strand shown
# Chain of ELF1 (P32519 whole entry): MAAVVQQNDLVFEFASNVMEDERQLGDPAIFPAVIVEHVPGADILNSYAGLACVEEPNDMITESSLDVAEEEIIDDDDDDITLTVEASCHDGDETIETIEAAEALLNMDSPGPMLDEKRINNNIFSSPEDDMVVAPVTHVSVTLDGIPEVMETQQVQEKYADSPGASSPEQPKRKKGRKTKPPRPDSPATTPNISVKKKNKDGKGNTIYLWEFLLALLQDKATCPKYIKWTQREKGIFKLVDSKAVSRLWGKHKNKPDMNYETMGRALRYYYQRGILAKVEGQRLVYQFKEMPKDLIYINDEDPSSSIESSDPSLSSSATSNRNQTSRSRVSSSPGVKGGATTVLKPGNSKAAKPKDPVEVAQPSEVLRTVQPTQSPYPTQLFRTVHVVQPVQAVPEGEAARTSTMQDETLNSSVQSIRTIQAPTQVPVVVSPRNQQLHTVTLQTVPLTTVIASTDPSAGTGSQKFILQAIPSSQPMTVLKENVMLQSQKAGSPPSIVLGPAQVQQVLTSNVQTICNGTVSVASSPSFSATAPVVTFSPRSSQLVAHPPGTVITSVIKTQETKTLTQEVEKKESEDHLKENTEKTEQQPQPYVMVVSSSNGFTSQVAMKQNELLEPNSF
# Method in brief: as §1
# EHF = target: T5, EHF (Homo sapiens, UniProt Q9NZC4 1-300); conditions: protein: recombinant; tags: N-terminal GST; dsDNA, one strand shown
# T5 sequence: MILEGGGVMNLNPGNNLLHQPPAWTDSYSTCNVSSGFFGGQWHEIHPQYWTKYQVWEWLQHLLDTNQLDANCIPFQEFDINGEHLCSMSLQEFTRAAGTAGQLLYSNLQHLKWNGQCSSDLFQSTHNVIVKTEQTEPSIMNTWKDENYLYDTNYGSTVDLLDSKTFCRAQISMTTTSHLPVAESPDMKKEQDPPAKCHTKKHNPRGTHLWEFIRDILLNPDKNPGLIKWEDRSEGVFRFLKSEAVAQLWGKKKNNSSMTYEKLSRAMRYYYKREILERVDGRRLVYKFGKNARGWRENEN
# Method in brief: as §1
# SPI1 = SPI1 (Homo sapiens, UniProt P17947 1-270); conditions: protein: recombinant; tags: N-terminal GST; dsDNA, one strand shown
# Method in brief: as §1
# SPIB = SPIB (Homo sapiens, UniProt Q01892 1-262); conditions: protein: recombinant; tags: N-terminal GST; dsDNA, one strand shown
# Chain of SPIB (Q01892 whole entry): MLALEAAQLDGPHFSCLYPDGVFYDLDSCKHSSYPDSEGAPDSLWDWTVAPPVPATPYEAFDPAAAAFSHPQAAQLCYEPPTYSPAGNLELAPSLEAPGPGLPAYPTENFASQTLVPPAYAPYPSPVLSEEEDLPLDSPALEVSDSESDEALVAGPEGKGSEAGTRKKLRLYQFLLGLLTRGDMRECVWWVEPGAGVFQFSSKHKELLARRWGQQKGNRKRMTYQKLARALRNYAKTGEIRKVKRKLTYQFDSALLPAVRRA
# Method in brief: as §1
# ELK3 = target: T6, ELK3 (Homo sapiens, UniProt P41970 1-407); conditions: protein: recombinant; tags: N-terminal GST; dsDNA, one strand shown
# T6 sequence: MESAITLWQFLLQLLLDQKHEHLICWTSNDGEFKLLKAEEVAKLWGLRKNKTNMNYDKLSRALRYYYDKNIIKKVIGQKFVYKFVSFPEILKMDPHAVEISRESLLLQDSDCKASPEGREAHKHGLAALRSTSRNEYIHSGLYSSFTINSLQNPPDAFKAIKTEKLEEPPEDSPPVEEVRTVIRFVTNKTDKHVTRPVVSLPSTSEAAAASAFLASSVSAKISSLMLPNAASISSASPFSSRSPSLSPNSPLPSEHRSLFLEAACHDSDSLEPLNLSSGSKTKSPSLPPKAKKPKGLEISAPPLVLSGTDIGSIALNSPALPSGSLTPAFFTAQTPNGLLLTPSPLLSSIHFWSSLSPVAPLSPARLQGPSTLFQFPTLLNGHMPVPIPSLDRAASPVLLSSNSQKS
# Method in brief: as §1
# FEV = target: T7, FEV (Homo sapiens, UniProt Q99581 1-238); conditions: protein: recombinant; tags: N-terminal GST; dsDNA, one strand shown
# T7 sequence: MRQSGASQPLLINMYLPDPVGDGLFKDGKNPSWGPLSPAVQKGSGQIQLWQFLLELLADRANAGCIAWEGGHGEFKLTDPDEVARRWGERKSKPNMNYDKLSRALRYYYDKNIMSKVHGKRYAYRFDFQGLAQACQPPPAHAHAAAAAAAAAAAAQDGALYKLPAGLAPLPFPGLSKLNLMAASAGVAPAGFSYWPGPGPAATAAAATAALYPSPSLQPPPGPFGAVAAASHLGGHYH
# Method in brief: as §1
# ETV5 = ETV5 (Homo sapiens, UniProt P41161 1-510); conditions: protein: recombinant; tags: N-terminal GST; dsDNA, one strand shown
# Chain of ETV5 (P41161 whole entry): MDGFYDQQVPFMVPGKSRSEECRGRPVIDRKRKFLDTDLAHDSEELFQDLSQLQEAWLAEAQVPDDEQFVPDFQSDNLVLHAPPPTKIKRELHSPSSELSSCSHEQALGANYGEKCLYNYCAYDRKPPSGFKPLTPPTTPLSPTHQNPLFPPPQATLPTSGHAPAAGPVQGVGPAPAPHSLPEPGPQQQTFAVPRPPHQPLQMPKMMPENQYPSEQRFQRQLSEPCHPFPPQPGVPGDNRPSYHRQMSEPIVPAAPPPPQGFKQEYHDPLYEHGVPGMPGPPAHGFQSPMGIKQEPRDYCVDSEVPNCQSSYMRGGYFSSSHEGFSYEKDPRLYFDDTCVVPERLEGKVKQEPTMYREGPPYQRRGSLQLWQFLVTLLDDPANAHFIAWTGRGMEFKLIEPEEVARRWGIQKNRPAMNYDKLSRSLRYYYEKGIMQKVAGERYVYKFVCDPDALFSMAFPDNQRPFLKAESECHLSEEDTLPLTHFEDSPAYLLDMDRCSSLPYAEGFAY
# Method in brief: as §1
# HSF1 = HSF1 (Homo sapiens, UniProt Q00613 1-529); conditions: protein: recombinant; tags: N-terminal GST; chain copies: 3; dsDNA, one strand shown
# Chain of HSF1 (Q00613 whole entry): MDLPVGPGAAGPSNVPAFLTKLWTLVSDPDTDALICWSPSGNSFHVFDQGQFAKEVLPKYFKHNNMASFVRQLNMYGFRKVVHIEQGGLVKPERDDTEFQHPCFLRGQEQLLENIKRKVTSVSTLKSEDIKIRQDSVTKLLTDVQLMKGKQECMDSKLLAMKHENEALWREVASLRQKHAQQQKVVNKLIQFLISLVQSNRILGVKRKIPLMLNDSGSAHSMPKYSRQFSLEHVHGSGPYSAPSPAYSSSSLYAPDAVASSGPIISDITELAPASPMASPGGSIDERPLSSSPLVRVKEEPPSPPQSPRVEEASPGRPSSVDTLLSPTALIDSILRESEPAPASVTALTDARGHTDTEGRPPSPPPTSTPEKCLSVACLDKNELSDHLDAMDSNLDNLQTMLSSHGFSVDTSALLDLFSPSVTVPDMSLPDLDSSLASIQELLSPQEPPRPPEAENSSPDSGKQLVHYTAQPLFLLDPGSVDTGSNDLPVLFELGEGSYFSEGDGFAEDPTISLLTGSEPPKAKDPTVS
# Method in brief: as §1
# SPIC = target: T8, SPIC (Homo sapiens, UniProt Q8N5J4 1-248); conditions: protein: recombinant; tags: N-terminal GST; dsDNA, one strand shown
# T8 sequence: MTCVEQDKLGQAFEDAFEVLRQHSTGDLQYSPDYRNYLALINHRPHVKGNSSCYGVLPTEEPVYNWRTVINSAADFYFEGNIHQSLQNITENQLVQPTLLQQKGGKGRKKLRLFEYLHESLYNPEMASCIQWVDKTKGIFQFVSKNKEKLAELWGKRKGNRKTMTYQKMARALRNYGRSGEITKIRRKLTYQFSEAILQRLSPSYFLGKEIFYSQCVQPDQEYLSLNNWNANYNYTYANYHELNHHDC
# Method in brief: as §1
# ELF4 = ELF4 (Homo sapiens, UniProt Q99607 1-663); conditions: protein: recombinant; tags: N-terminal GST; dsDNA, one strand shown
# Chain of ELF4 (Q99607 whole entry): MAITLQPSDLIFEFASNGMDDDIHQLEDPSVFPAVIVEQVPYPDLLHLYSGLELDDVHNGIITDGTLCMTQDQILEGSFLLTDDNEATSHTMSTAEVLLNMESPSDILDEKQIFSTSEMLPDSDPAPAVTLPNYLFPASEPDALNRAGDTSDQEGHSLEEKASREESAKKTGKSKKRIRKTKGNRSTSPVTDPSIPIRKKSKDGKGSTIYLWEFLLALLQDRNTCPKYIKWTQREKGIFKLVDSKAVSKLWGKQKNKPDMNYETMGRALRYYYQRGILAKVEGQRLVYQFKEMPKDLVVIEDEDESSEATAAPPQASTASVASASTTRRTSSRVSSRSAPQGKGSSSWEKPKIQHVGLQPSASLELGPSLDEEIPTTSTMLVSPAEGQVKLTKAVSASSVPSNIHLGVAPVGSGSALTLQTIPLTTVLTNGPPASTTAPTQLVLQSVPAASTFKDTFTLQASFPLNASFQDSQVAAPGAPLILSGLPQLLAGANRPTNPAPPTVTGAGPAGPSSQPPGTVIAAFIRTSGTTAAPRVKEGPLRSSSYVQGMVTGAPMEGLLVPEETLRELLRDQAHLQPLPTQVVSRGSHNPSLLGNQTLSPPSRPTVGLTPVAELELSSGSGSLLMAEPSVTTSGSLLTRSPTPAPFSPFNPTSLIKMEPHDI
# Method in brief: as §1
# ELK4 = target: T9, ELK4 (Homo sapiens, UniProt P28324-2 1-405); conditions: protein: recombinant; tags: N-terminal GST; dsDNA, one strand shown
# T9 sequence: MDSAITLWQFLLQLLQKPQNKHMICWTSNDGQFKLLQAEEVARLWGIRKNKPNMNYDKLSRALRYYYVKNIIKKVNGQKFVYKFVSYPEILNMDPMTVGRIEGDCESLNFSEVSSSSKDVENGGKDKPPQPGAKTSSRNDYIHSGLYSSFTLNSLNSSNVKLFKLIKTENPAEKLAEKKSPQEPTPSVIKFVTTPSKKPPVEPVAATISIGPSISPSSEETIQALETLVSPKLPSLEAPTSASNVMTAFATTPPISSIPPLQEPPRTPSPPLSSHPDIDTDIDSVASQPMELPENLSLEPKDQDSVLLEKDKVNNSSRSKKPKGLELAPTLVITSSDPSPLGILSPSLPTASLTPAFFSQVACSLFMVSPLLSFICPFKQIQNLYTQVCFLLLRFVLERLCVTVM
# Method in brief: as §1
# ETV2 = target: T10, ETV2 (Homo sapiens, UniProt O00321 1-342); conditions: protein: recombinant; tags: N-terminal GST; dsDNA, one strand shown
# T10 sequence: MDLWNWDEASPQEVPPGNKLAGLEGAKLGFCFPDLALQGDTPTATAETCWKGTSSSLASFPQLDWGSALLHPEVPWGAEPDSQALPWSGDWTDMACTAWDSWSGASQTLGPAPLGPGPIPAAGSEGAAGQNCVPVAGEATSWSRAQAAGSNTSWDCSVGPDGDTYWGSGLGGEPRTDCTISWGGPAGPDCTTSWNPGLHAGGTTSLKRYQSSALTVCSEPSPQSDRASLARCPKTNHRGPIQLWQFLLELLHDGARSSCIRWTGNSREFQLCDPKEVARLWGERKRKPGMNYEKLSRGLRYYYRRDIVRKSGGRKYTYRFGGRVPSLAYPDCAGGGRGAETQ
# Method in brief: as §1
# ELF3 = target: T11, ELF3 (Homo sapiens, UniProt P78545 1-371); conditions: protein: recombinant; tags: N-terminal GST; dsDNA, one strand shown
# T11 sequence: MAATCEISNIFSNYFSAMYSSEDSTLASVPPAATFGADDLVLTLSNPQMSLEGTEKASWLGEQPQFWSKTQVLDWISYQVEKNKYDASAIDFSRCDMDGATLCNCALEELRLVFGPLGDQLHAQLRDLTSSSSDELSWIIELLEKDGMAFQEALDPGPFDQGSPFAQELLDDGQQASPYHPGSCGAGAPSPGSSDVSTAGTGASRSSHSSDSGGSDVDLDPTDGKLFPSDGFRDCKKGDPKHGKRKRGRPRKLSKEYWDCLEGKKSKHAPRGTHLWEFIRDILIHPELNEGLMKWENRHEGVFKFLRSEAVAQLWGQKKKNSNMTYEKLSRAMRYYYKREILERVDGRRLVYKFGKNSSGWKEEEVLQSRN
# Method in brief: as §1
# CRX = CRX (Homo sapiens, UniProt O43186 1-299); conditions: protein: recombinant; tags: N-terminal GST; dsDNA, one strand shown
# Chain of CRX (O43186 whole entry): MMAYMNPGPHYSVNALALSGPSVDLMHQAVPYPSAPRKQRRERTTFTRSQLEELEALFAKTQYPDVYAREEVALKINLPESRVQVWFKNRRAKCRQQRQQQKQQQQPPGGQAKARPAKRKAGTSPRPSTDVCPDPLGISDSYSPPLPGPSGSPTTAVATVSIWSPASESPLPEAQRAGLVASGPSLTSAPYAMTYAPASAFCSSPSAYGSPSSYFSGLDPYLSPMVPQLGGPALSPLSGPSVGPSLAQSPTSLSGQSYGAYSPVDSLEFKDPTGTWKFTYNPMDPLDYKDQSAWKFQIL
# Method in brief: as §1
# ETV1 = ETV1 (Homo sapiens, UniProt P50549 1-477); conditions: protein: recombinant; tags: N-terminal GST; dsDNA, one strand shown
# Chain of ETV1 (P50549 whole entry): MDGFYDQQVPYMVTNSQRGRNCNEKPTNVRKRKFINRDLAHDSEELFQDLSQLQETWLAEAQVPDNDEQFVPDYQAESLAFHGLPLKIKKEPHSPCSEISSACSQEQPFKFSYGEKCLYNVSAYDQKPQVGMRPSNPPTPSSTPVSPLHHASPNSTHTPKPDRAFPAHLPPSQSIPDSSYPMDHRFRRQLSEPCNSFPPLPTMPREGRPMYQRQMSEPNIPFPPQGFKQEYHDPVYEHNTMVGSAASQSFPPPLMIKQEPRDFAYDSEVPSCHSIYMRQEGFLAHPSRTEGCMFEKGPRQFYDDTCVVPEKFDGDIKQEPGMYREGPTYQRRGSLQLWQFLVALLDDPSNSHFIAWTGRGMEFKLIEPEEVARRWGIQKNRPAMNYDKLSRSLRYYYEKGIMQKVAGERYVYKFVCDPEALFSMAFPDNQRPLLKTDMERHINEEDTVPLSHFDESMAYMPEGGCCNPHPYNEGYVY
# Method in brief: as §1
sequence,measurement,setting,value
CTTCCT,binding signal,FLI1,"3.11 fold enrichment (6-mer frequency, TF over GST control)"
same,binding signal,ELK1,"2.94 fold enrichment (6-mer frequency, TF over GST control)"
same,binding signal,GABPA,"2.95 fold enrichment (6-mer frequency, TF over GST control)"
same,binding signal,ERG,"3.65 fold enrichment (6-mer frequency, TF over GST control)"
same,binding signal,ELF1,"3.01 fold enrichment (6-mer frequency, TF over GST control)"
same,binding signal,EHF,"3.28 fold enrichment (6-mer frequency, TF over GST control)"
same,binding signal,SPI1,"5.09 fold enrichment (6-mer frequency, TF over GST control)"
same,binding signal,SPIB,"3.4 fold enrichment (6-mer frequency, TF over GST control)"
same,binding signal,ELK3,"3.04 fold enrichment (6-mer frequency, TF over GST control)"
same,binding signal,FEV,"2.94 fold enrichment (6-mer frequency, TF over GST control)"
same,binding signal,ETV5,"3.4 fold enrichment (6-mer frequency, TF over GST control)"
same,binding signal,HSF1,"1.4 fold enrichment (6-mer frequency, TF over GST control)"
same,binding signal,SPIC,"3.47 fold enrichment (6-mer frequency, TF over GST control)"
same,binding signal,ELF4,"2.83 fold enrichment (6-mer frequency, TF over GST control)"
same,binding signal,ELK4,"2.83 fold enrichment (6-mer frequency, TF over GST control)"
same,binding signal,ETV2,"3.38 fold enrichment (6-mer frequency, TF over GST control)"
same,binding signal,ELF3,"2.95 fold enrichment (6-mer frequency, TF over GST control)"
same,binding signal,CRX,"1.19 fold enrichment (6-mer frequency, TF over GST control)"
same,binding signal,ETV1,"3.18 fold enrichment (6-mer frequency, TF over GST control)"

# — article PMC7862700, “An all-to-all approach to the identification of sequence-specific readers for epigenetic DNA modifications on cytosine”
